Test results as given in PubChem BioAssay (NCATS).
Results filed as inconclusive are left out. Values without a mark were called inactive. Activity calls are given as the source filed them. Calls come from the whole dose curve; as a rule, active = well fitted inhibition curve with a large enough effect; inconclusive = small, poorly fitted or top-dose-only effect; inactive = flat fitted curve, though single readings scatter.

Each compound was assayed against Phospholipid hydroperoxide glutathione peroxidase GPX4 (Homo sapiens) (UniProt P36969) (assay: Primary qHTS Assay for Inhibitors of Recombinant Selenoprotein Glutathione Peroxidase 4 (GPX4) (AID 1845192; note: nearly all actives have a fitted effect of over 65% in size)). Details: recombinant GPX4, GR-coupled NADPH fluorescence, 15 min; series mostly up to 50 µM; activity change, negative = inhibition: at the top concentration.
Sequence of Phospholipid hydroperoxide glutathione peroxidase GPX4 (Homo sapiens) (P36969 whole entry, looked up): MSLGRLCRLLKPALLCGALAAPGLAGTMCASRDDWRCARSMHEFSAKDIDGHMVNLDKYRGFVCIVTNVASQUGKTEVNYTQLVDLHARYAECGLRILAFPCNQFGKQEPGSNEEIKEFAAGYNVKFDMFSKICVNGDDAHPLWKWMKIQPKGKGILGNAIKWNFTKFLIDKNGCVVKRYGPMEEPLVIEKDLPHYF
How it was run: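 NADPH consumption followed by fluorescence at 340/450 nm, t=0 and after 15 min at room temperature. Reaction started with cumene hydroperoxide (0.5 mM final) after 30 min compound–GPX4 preincubation; final 200 nM GPX4, 100 nM GR, 1 mM GSH, 0.5 mM NADPH.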
% is set by controls: 0 for no effect and ±100 for the full control effect; potency is the fitted concentration of half-maximal effect.

Compound	outcome	activity change, negative = inhibition	Potency
CC(=O)Oc1cc(C)c(OC(C)=O)c2ccccc12	inactive [at 100 µM]		
CCCCCCCCCCCC[n+]1ccc2ccccc2c1		-5.18%	
CCCCC(=O)OCC(=O)[C@]1(O)Cc2c(O)c3c(c(O)c2[C@@H](O[C@H]2C[C@H](NC(=O)C(F)(F)F)[C@H](O)[C@H](C)O2)C1)C(=O)c1c(OC)cccc1C3=O			inactive
CO/N=C(\C(=O)N[C@@H]1C(=O)N2C(C(=O)O)=C(CSc3cnns3)CS[C@H]12)c1csc(N)n1			15.8 µM (active)
CC[N+](CC)(CC)CCC(O)(c1ccccc1)C1CCCCC1 (configuration not stated)		3.96%	
C[C@@H]1[C@H](O)[C@@H](C)/C=C/C=C\C=C\C=C\C=C\C=C\C=C\[C@H](O[C@@H]2O[C@H](C)[C@@H](O)[C@H](N)[C@@H]2O)C[C@@H]2O[C@](O)(C[C@@H](O)C[C@@H](O)[C@H](O)CC[C@@H](O)C[C@@H](O)CC(=O)O[C@H]1C)C[C@H](O)[C@H]2C(=O)O (stereo in doubt)		-12.4%	
NCc1ccccc1CC(=O)N[C@@H]1C(=O)N2C(C(=O)O)=C(CSc3nnnn3CC(=O)O)CS[C@H]12			15.8 µM (active)
CC1(C)O[C@@H]2C[C@H]3[C@@H]4CCC5=CC(=O)C=C[C@]5(C)[C@H]4[C@@H](O)C[C@]3(C)[C@]2(C(=O)CO)O1		-8.17%	
CC(=O)Oc1c(C)cc(OCC(O)CNC(C)C)c(C)c1C (configuration not stated)	inactive [at 100 µM]		
CC(=O)OCC(=O)[C@@]1(O)CC[C@H]2[C@@H]3C[C@H](C)C4=CC(=O)C=C[C@]4(C)[C@H]3[C@@H](O)C[C@@]21C		4.57%	
O=C1CSC2(CCN(CCCN3c4ccccc4Sc4ccc(Cl)cc43)CC2)N1		-3.83%	
COC(=O)[C@H]1[C@H]2C[C@@H]3c4[nH]c5ccccc5c4CCN3C[C@H]2C[C@@H](OC(=O)c2cc(OC)c(OC)c(OC)c2)[C@@H]1OC			17.8 µM (active)
CC(=O)OC(C)OC(=O)C(C)c1ccc(-c2ccccc2)c(F)c1 (configuration not stated)		0.971%	
Cc1cc(/C=C/c2ccc3cc(N(C)C)ccc3[n+]2C)c(C)n1-c1ccccc1			14.1 µM (active)
CC[C@@]1(O)C(=O)OCc2c1cc1n(c2=O)Cc2cc3c([N+](=O)[O-])cccc3nc2-1			35.5 µM (active)
CC[N+](C)(C)Cc1ccccc1Br		-12.3%	
CC1(C)C(C=C(Cl)Cl)C1C(=O)OCc1cccc(Oc2ccccc2)c1 (configuration not stated)		-8.62%	
Clc1cc(Cl)c(OCC#CI)cc1Cl		-0.691%	
CC(=O)OCC(=O)[C@@]12OC3(CCCC3)O[C@@H]1C[C@H]1[C@@H]3CCC4=CC(=O)C=C[C@]4(C)[C@@]3(F)[C@@H](O)C[C@@]12C	inactive		

Compound	outcome	activity change, negative = inhibition	Potency
CN1Cc2c(N)cccc2C(c2ccccc2)C1 (configuration not stated)	inactive		
C[C@]12CCC(=O)C=C1CC[C@@H]1[C@@H]2[C@@H](O)C[C@@]2(C)[C@H]1CC[C@]2(O)C(=O)COP(=O)(O)O			6.31 µM (active)
Cc1cc(C(=O)NNCc2ccccc2)no1	inactive [at 100 µM]		
COC(F)(F)C(Cl)Cl	inactive		
O=C(O)c1cc(=O)c2c3nc4ccccc4oc-3cc(=O)c2[nH]1			7.94 µM (active)
O=CCCCC=O	inactive		
CCOc1ccc2c(c1)C(C)=CC(C)(C)N2			31.6 µM (active)
CCCCCCCCCCCCCC[n+]1ccc(C)cc1		-12.9%	
Nc1ncnc2c1ncn2[C@@H]1O[C@H](COP(=O)(O)OP(=O)(O)OP(=O)(O)O)[C@@H](O)[C@H]1O		0.0913% [at 0.409 µM]	
CC(C)N=c1cc2n(-c3ccc(Cl)cc3)c3ccccc3nc-2cc1Nc1ccc(Cl)cc1		-1.16%	
CCN(CC)Cc1cc(Nc2ccnc3cc(Cl)ccc23)ccc1O	inactive		
COC(=O)C1=C(C#N)NC(C)=C(C(=O)OC(C)C)C1c1cccc([N+](=O)[O-])c1 (configuration not stated)		-15.7%	
CC1(C)S[C@@H]2[C@H](NC(=O)C(C(=O)O)c3ccsc3)C(=O)N2[C@H]1C(=O)O (some centres not stated)	inactive		
O=C(O)c1cc(O)c2c(c1)[O][Bi][O]2	inactive [at 0.409 µM]		
COC(=O)CCC(=O)CN	inactive		
CC(C)(C)C(=O)OCOC(=O)[C@@H]1N2C(=O)[C@@H](N=CN3CCCCCC3)[C@H]2SC1(C)C	inactive		
CC(C)C(=O)OCC(=O)[C@@]12O[C@H](C3CCCCC3)O[C@@H]1C[C@H]1[C@@H]3CCC4=CC(=O)C=C[C@]4(C)[C@H]3[C@@H](O)C[C@@]12C	inactive		
C=C1CC[C@@H]2[C@](C)(CO)[C@H](O)CC[C@@]2(C)[C@@H]1C/C=C1/C(=O)OC[C@H]1O		-18.8%	
